Data taken from PubChem BioAssay (Tox21).
Results filed as inconclusive are left out. Activity calls are given as the source filed them. Unless noted, the call rests on the fitted dose curve; in most records, active means well fitted curve in the direction sought with a large enough effect in the repeat runs; inconclusive means weak or mixed curves; inactive means no such curve, though single readings can be large; an effect the other way counts as inactive or inconclusive.

Tests used:
[1] = qHTS assay to identify small molecule agonists of the peroxisome proliferator-activated receptor delta (PPARd) signaling pathway - cell viability counter screen (AID 743211); further: on the % scale 0 is the no-effect control and ±100 the full control effect; nearly all actives have a fitted effect of over 55% in size
Method in brief: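 Viability of GeneBLAzer PPARd UAS-bla HEK293H cells was assessed after 17 h compound incubation at 37C, using CellTiter-Glo reagent added after the reporter read and luminescence recorded 30 min later.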

[2] = molecular target: Peroxisome proliferator-activated receptor delta (Homo sapiens) (UniProt Q03181); experiment: qHTS assay to identify small molecule agonists of the peroxisome proliferator-activated receptor delta (PPARd) signaling pathway (AID 743212; calls by dose curve; further: on the % scale 0 is the no-effect control and ±100 the full control effect)
Method in brief: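 Cells expressing a UAS-driven beta-lactamase reporter (PPARd-bla HEK293H) were given test compounds after a 5 h settle and kept at 37 C. Reporter activity was then measured as FRET fluorescence using LiveBLAzer B/G substrate.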

[3] = qHTS assay to identify small molecule antagonists of the peroxisome proliferator-activated receptor delta (PPARd) signaling pathway - cell viability counter screen (AID 743213); further: on the % scale 0 is the no-effect control and ±100 the full control effect; nearly all actives have a fitted effect of over 50% in size
Method in brief: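 Same-well viability: cells pre-incubated 5 h, dosed with compound plus 300 nM L165041, kept 17 h at 37 C, FRET substrate 2 h RT, then CellTiter-Glo 30 min RT and luminescence.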

[4] = molecular target: Peroxisome proliferator-activated receptor delta (Homo sapiens) (UniProt Q03181); experiment: qHTS assay to identify small molecule antagonists of the peroxisome proliferator-activated receptor delta (PPARd) signaling pathway (AID 743215; active means well fitted inhibition curve with a large enough effect in the signal ratio in the repeat runs, not every such curve was filed as active; the % refers to the signal ratio;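 further: cells stimulated with agonist L165041 at 300 nM final during compound exposure; series mostly up to about 62 µM; on the % scale 0 is the no-effect control and ±100 the full control effect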)
Method in brief: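 Agonist L165041 (300 nM final) added with compound to PPARd-bla HEK293H UAS-bla reporter cells; 17 h incubation at 37 C. Read-out: LiveBLAzer FRET substrate, 2 h at room temperature, fluorescence intensity.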

[5] = qHTS assay to identify small molecule agonists of the farnesoid-X-receptor (FXR) signaling pathway - cell viability counter screen (AID 743218); further: on the % scale 0 is the no-effect control and ±100 the full control effect; nearly all actives have a fitted effect of over 45% in size
Method in brief: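 Viability counter screen in the same wells: CellTiter-Glo luminescence, 30 min room-temperature incubation, measured after the beta-lactamase read. Cells were GeneBLAzer FXR-UAS-bla HEK 293T, compound-treated 16 h at 37C.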

[6] = qHTS assay to identify small molecule antagonists of the farnesoid-X-receptor (FXR) signaling pathway - cell viability counter screen (AID 743221; active means well fitted cell-killing curve with a large enough effect in the repeat runs, not every such curve was filed as active; further: on the % scale 0 is the no-effect control and ±100 the full control effect; nearly all actives have a fitted effect of over 50% in size)
Method in brief: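 Quantitative HTS of the Tox21 10K library run in parallel with the beta-lactamase reporter read. HEK 293T cells carrying a UAS-driven bla reporter got compound and 50 uM CDCA (final) for 16 h; ATP-based luminescence followed.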

[7] = qHTS assay to identify small molecule agonists of the vitamin D receptor (VDR) signaling pathway - cell viability counter screen (AID 743224); further: series mostly up to about 63 µM; on the % scale 0 is the no-effect control and ±100 the full control effect; nearly all actives have a fitted effect of over 50% in size
Method in brief: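 Counter screen run in the same wells as the VDR-bla reporter assay: CellTiter-Glo luminescence, 30 min at room temperature, after 16 h compound treatment at 37C of cells pre-plated for 4 h.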

[8] = qHTS assay to identify small molecule antagonists of the vitamin D receptor (VDR) signaling pathway - cell viability counter screen (AID 743225); further: on the % scale 0 is the no-effect control and ±100 the full control effect; nearly all actives have a fitted effect of over 50% in size
Method in brief: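 Cells (VDR-UAS-bla HEK 293T) are plated, rested 4 h at 37C, dosed with compound and 3 nM final 1-alpha,25-dihydroxy vitamin D3, and incubated 16 h. Viability is taken from CellTiter-Glo luminescence in the reporter wells.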

[9] = qHTS assay to identify small molecule agonists of the NFkB signaling pathway (AID 1159509; active means well fitted curve in the direction sought with a large enough effect in the signal ratio in the repeat runs, not every such curve was filed as active; the % refers to the signal ratio; further: series mostly up to about 61 µM; on the % scale 0 is the no-effect control and ±100 the full control effect)
Method in brief: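 Agonist activity was read as beta-lactamase-driven FRET change (460 and 530 nm emission, 405 nm excitation) following 1.5 hr substrate loading at room temperature. Beforehand, ME-180 NFkB-bla reporter cells were treated with compounds for 5 hr at 37 C.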

[10] = qHTS assay to identify small molecule agonists of the NFkB signaling pathway - cell viability counter screen (AID 1159515; calls by dose curve; further: series mostly up to about 61 µM; on the % scale 0 is the no-effect control and ±100 the full control effect; nearly all actives have a fitted effect of over 55% in size)
Method in brief: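 Read by CellTiter-Glo luminescence (30 min, room temperature) in the wells also used for the beta-lactamase FRET read. ME-180 NFkB-bla cells at 2,000 per well were plated overnight, then exposed to compound for 5 hr at 37 C.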

[11] = qHTS assay to identify small molecule agonists of the endoplasmic reticulum stress response signaling pathway (AID 1159516; active means well fitted activation curve with a large enough effect in the signal ratio in the repeat runs, not every such curve was filed as active; the % refers to the signal ratio; further: on the % scale 0 is the no-effect control and ±100 the full control effect)
Method in brief: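 Ratiometric FRET readout (405 nm excitation; 460 and 530 nm emission) of a beta-lactamase gene driven by the ER stress response element, after 2 hr substrate loading. HeLa ESRE-bla cells were seeded overnight and treated with compounds for only 5 hr at 37 C.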

[12] = qHTS assay to identify small molecule agonists of the endoplasmic reticulum stress response signaling pathway - cell viability counter screen (AID 1159517; calls by dose curve)
Method in brief: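 Cpd-treated ESRE-bla HeLa (5 hr, 37 C) → LiveBLAzer 2 hr RT → CellTiter-Glo 30 min RT → luminescence.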

[13] = qHTS assay to identify small molecule antagonists of the retinoid-related orphan receptor gamma (ROR-gamma) signaling pathway - cell viability counter screen (AID 1159520)
Method in brief: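 Tet-on ROR gamma CHO cells (1,000/well) were plated 4 hr, given compounds in DMSO for 2 hr at 37 C, then induced with 1 uM final doxycycline for 16 hr. Viability was read as ATP by CellTiter-Glo luminescence after 30 min.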

[14] = molecular target: Nuclear receptor ROR-gamma (Homo sapiens) (UniProt P51449); experiment: qHTS assay to identify small molecule antagonists of the retinoid-related orphan receptor gamma (ROR-gamma) signaling pathway (AID 1159521)
Method in brief: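 RORγ antagonism is scored from reduced reporter luminescence in Tet-on CHO cells. Induction used 1 uM final doxycycline hyclate for 16 h at 37 C, following a 2 h compound exposure.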

[15] = qHTS assay to identify small molecule agonists of the AP-1 signaling pathway - cell viability counter screen (AID 1159525; calls by dose curve; further: nearly all actives have a fitted effect of over 55% in size)
Method in brief: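 Each titration point was normalised to DMSO and tetra n-octyl ammonium bromide controls. The read was Cell Titer Glo luminescence after 30 min at RT, following 5 h compound exposure of ME-180 AP-1-bla cells at 37 °C.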

[16] = qHTS assay to identify small molecule agonists of the AP-1 signaling pathway (AID 1159526; calls by dose curve; further: on the % scale 0 is the no-effect control and ±100 the full control effect)
[17] = molecular target: Vitamin D3 receptor (Homo sapiens) (UniProt P11473); experiment: qHTS assay to identify small molecule agonists of the vitamin D receptor (VDR) signaling pathway (AID 743222; calls by dose curve; further: on the % scale 0 is the no-effect control and ±100 the full control effect)
Method in brief: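 Agonist mode, beta-lactamase reporter: fluorescence from LiveBLAzer B/G FRET substrate (2 h, room temperature) read after 16 h compound treatment at 37 C of VDR-bla cells, which were pre-incubated 4 h after seeding.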

[18] = molecular target: Vitamin D3 receptor (Homo sapiens) (UniProt P11473); experiment: qHTS assay to identify small molecule antagonists of the vitamin D receptor (VDR) signaling pathway (AID 743223; active means well fitted inhibition curve with a large enough effect in the signal ratio in the repeat runs, not every such curve was filed as active; the % refers to the signal ratio; further: on the % scale 0 is the no-effect control and ±100 the full control effect)
Method in brief: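 Fluorescence from LiveBLAzer B/G FRET substrate, read after 2 h at room temperature, reflects beta-lactamase reporter activity in VDR-bla cells treated 16 h at 37C with compounds and agonist 1alpha,25-dihydroxyvitamin D3 (3 nM final).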

Sequence of Peroxisome proliferator-activated receptor delta (Homo sapiens) (Q03181 whole entry, looked up): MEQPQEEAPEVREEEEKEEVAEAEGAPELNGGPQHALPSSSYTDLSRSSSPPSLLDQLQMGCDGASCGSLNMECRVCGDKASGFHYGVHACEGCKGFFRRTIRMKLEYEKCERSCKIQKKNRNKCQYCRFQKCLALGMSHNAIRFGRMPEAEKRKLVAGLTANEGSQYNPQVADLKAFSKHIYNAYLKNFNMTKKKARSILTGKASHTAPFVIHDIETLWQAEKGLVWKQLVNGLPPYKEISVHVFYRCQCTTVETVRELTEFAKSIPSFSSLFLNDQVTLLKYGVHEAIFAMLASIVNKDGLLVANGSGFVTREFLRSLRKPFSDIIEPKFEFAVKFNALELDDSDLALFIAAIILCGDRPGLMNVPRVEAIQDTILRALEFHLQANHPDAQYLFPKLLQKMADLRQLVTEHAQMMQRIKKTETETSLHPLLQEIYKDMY
Sequence of Vitamin D3 receptor (Homo sapiens) (P11473 whole entry, looked up): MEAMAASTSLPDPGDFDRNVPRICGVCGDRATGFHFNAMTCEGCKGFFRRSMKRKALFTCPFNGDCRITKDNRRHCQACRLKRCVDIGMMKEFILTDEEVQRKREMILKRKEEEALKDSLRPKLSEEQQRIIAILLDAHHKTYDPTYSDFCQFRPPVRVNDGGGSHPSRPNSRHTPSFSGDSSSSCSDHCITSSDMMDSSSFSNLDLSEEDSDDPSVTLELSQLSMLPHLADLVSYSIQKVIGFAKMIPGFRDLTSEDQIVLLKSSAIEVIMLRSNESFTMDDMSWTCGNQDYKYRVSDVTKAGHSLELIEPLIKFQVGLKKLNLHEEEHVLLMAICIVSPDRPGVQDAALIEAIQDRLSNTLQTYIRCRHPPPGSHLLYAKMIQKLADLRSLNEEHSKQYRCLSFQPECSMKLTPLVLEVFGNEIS

O=C(O)COc1nn(Cc2ccccc2)c2ccccc12
inactive: Potency [1] | outcome [2] | Potency [3] | Potency [4] | Potency [5] | Potency [6] | Potency [7] | Potency [8] | outcome [9] | outcome [10] | outcome [11] | outcome [12] | outcome [13] | Potency [14] | Potency [15] | outcome [16]

CCC=O
inactive: Potency [1] | outcome [2] | Potency [3] | Potency [5] | Potency [6] | outcome [17] | outcome [18] | Potency [7] | Potency [8] | outcome [9] | outcome [10] | outcome [11] | outcome [12] | outcome [13] | Potency [14] | Potency [15] | outcome [16]

N=C(N)c1ccccc1
inactive: Potency [1] | outcome [2] | Potency [3] | Potency [4] | Potency [6] | outcome [17] | Potency [7] | outcome [9] | outcome [10] | outcome [11] | outcome [12] | outcome [13] | Potency [14] | Potency [15] | outcome [16]

Cc1cnc(NS(=O)(=O)c2ccc(N)cc2)nc1
inactive: Potency [1] | outcome [2] | Potency [3] | Potency [4] | Potency [5] | Potency [6] | outcome [17] | outcome [18] | Potency [7] | Potency [8] | outcome [9] | outcome [10] | outcome [11] | outcome [12] | outcome [13] | Potency [14] | Potency [15] | outcome [16]

COc1ccccc1OCC(O)CN1CCN(CC(=O)Nc2c(C)cccc2C)CC1 (stereo unspecified)
inactive: Potency [1] | outcome [2] | Potency [3] | Potency [5] | Potency [6] | outcome [17] | Potency [7] | Potency [8] | outcome [9] | outcome [10] | outcome [11] | outcome [12] | outcome [13] | Potency [14] | Potency [15] | outcome [16]

O=C(O)CN(CCOCCOCCN(CC(=O)O)CC(=O)O)CC(=O)O
inactive: activity change, negative = cytotoxicity [1] 8.22% [at 0.55 µM] | activation [2] -2.28% [at 0.55 µM] | viability change, negative = cytotoxic [3] 5.18% [at 0.575 µM] | ratio activity, negative = inhibition [4] 6.3% [at 0.575 µM] | viability change, negative = cytotoxic [5] -1.35% [at 0.55 µM] | activation [17] 6.34% [at 0.554 µM] | activity change, negative = inhibition [18] 2.94% [at 0.628 µM] | activity change, negative = cytotoxicity [7] 7.18% [at 0.55 µM] | viability change, negative = cytotoxic [8] 0.79% [at 0.628 µM] | activation [9] -0.0067% [at 0.628 µM] | activity, negative = cytotoxic [10] 7.66% [at 0.628 µM] | activation [11] 0.191% [at 0.628 µM] | activity change, negative = cytotoxicity [12] 11.3% [at 0.628 µM] | activity, negative = cytotoxicity [13] 0.0573% [at 0.349 µM] | activity change, negative = inhibition [14] 4.15% [at 0.35 µM] | viability change, negative = cytotoxic [15] -1.21% [at 0.29 µM] | activation [16] -6.2% [at 0.29 µM]

C1CN(CCOCCN2CCOCC2)CCO1
inactive: Potency [1] | outcome [2] | Potency [3] | Potency [5] | Potency [6] | outcome [17] | outcome [18] | Potency [8] | outcome [9] | outcome [10] | outcome [11] | outcome [12] | outcome [13] | Potency [14] | Potency [15] | outcome [16]

N#Cc1ccc(C2CCCc3cncn32)cc1 (stereo unspecified)
inactive: Potency [1] | outcome [2] | Potency [3] | Potency [5] | Potency [6] | outcome [17] | outcome [18] | Potency [7] | outcome [9] | outcome [10] | outcome [11] | outcome [12] | outcome [13] | Potency [14] | Potency [15] | outcome [16]
